Data from the supplement of paper PMC10849652.
About 8,800 targets were measured; listed, in parts, are those with a hit and a random draw of the rest. About 0.5% of all pairs of compound and target were hits. Values without a mark were called inactive.

Tests used:
Assay in all cases: log2 fold change, soluble protein after heating vs DMSO (PISA); higher = thermal stabilisation; K562 lysate, 10 uM; active = over 0.2 and 3.5 SD of the protein, either way, in both replicates (recomputed)
[1] = compound: NCC(=O)Nc1ccc(-n2nc(C(F)(F)F)cc2-c2ccc3c(ccc4ccccc43)c2)cc1
Summary of the method: (§1)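 Soluble protein was defined as the supernatant remaining after 21,000xg for 90 min, following pooling of heated aliquots and adjustment to 0.5% NP-40 at 4°C. Before that, crude K562 extract at 1 mg/mL protein in PBS pH 7.4 with 1 mM MgCl2 was treated with 10 μM compound for 30 min and heated for 3 min across 48°C-58°C. Quantification used TMTpro 16plex LC-MS/MS with channel sums equalised, and values are log-two fold changes in thermal stability relative to solvent controls from duplicates.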

vorinostat = compound: O=C(CCCCCCC(=O)Nc1ccccc1)NO [vorinostat]
Summary of the method: as §1

silmitasertib = compound: O=C(O)c1ccc2c(c1)nc(Nc1cccc(Cl)c1)c1ccncc12 [silmitasertib]
Summary of the method: as §1

[2] = compound: O=C1NC(=O)C(c2cnc3ccccn23)=C1c1cn2c3c(cc(F)cc13)CN(C(=O)N1CCCCC1)CC2
Summary of the method: as §1

entospletinib = compound: c1cn2cc(-c3ccc4cn[nH]c4c3)nc(Nc3ccc(N4CCOCC4)cc3)c2n1 [entospletinib]
Summary of the method: as §1

Sequence of UniProt P26374 (P26374 whole entry, looked up): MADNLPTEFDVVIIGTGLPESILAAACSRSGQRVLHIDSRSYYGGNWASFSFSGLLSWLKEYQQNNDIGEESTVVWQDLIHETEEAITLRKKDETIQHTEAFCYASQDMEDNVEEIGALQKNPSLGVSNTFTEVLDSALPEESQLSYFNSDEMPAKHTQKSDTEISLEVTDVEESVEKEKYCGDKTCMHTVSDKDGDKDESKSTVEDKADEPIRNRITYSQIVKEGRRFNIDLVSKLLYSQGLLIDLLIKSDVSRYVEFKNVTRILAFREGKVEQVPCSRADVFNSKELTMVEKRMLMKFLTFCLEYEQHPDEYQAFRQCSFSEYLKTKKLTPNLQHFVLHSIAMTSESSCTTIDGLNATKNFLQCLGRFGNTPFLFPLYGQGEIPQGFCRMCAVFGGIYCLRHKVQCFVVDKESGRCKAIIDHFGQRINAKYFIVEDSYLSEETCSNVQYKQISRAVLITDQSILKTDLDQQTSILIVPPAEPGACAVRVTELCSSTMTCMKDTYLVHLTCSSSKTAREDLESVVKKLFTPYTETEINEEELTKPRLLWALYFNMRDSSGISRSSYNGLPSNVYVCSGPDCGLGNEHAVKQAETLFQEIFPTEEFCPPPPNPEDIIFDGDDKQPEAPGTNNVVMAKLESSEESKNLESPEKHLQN
Sequence of UniProt Q14203 (Q14203 whole entry, looked up): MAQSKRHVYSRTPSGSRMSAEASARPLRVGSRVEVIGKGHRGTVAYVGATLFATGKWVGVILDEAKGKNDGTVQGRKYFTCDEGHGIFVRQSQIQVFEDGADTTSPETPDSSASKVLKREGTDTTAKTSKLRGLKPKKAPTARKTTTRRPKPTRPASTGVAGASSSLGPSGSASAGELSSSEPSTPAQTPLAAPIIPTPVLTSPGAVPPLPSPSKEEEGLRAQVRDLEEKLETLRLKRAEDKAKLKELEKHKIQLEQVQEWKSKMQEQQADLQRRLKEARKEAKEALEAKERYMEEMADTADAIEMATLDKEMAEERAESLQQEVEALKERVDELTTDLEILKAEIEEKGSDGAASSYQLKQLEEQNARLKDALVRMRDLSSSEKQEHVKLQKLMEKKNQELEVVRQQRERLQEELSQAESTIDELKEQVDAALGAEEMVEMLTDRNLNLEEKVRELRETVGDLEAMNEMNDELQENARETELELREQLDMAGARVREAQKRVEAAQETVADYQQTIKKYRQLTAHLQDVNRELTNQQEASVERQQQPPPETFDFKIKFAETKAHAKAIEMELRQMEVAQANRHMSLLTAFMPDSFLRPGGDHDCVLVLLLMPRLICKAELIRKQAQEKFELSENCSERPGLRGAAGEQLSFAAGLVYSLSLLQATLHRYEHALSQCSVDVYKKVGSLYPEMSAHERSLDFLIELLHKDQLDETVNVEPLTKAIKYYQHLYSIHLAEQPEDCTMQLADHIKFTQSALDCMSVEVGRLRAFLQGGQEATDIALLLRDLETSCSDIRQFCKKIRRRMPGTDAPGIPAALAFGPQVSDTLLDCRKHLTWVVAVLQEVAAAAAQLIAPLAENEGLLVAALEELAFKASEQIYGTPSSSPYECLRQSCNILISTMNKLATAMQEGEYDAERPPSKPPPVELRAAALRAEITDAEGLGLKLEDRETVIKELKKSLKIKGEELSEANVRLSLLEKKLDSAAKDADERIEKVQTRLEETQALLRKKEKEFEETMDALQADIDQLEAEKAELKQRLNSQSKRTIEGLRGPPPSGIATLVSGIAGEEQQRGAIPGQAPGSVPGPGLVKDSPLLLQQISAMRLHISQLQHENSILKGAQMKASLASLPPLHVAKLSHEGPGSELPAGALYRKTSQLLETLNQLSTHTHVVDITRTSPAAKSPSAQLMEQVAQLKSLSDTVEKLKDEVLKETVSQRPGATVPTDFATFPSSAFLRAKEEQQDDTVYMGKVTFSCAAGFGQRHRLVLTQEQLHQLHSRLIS
Sequence of UniProt P50416 (P50416 whole entry, looked up): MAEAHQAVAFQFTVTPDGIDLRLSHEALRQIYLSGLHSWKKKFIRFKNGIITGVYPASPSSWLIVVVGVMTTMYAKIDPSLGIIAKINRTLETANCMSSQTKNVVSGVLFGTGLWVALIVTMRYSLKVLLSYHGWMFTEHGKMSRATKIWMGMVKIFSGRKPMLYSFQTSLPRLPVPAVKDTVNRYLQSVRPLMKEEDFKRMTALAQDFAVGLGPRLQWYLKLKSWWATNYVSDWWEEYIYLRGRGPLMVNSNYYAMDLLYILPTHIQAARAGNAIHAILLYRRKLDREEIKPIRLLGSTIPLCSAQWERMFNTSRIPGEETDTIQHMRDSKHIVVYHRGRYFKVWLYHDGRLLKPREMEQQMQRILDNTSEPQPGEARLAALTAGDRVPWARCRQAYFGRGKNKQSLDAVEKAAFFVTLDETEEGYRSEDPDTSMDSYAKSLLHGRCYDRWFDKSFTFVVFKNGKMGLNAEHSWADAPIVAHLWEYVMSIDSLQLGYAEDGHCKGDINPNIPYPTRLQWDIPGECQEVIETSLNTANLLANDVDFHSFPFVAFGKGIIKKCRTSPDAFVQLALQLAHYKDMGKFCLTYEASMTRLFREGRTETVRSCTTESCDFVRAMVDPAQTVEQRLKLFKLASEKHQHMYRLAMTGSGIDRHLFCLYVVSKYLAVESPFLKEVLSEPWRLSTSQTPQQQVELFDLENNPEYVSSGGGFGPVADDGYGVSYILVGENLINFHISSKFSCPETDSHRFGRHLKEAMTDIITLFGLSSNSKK
Sequence of UniProt Q8WYA6 (Q8WYA6 whole entry, looked up): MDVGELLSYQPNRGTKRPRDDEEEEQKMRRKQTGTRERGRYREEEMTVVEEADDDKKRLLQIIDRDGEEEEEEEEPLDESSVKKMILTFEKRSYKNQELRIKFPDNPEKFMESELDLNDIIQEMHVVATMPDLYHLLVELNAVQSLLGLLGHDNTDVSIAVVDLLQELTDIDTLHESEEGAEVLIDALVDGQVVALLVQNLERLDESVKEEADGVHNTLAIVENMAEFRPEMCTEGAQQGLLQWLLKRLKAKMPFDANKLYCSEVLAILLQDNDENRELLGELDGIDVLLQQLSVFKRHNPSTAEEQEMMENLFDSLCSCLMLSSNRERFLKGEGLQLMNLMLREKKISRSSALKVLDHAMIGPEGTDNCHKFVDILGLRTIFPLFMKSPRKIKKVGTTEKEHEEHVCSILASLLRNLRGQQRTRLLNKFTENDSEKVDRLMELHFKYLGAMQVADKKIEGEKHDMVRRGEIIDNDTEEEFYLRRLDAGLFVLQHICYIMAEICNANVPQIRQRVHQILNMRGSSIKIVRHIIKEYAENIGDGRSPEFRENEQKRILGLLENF
Sequence of UniProt Q6PJW8 (Q6PJW8 whole entry, looked up): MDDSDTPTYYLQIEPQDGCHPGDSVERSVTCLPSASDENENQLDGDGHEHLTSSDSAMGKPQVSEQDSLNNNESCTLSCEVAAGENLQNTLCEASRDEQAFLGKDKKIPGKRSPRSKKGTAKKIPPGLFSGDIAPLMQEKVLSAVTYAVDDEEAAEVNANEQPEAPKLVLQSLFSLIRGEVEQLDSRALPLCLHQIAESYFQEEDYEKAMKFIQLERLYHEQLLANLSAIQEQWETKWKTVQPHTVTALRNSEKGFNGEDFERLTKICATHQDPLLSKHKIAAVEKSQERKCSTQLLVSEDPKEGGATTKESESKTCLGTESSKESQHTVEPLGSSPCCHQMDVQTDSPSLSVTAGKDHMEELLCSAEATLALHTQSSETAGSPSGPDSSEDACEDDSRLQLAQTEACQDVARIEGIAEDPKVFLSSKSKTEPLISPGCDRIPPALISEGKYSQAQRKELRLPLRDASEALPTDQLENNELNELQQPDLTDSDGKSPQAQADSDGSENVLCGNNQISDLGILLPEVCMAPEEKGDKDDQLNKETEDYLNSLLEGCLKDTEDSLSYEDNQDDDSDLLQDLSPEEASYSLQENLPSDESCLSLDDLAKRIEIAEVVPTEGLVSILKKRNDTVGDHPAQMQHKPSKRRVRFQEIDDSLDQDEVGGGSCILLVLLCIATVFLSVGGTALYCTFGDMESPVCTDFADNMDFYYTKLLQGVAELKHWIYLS
Sequence of UniProt P61024 (P61024 whole entry, looked up): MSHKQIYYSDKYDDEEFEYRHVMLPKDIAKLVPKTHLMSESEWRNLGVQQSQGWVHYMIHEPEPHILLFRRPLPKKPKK
Sequence of UniProt Q9H5X1 (Q9H5X1 whole entry, looked up): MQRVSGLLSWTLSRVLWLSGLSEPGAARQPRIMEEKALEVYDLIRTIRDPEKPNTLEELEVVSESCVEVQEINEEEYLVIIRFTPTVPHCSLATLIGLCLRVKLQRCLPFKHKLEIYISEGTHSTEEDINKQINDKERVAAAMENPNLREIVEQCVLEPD
Sequence of UniProt Q9NRF8 (Q9NRF8 whole entry, looked up): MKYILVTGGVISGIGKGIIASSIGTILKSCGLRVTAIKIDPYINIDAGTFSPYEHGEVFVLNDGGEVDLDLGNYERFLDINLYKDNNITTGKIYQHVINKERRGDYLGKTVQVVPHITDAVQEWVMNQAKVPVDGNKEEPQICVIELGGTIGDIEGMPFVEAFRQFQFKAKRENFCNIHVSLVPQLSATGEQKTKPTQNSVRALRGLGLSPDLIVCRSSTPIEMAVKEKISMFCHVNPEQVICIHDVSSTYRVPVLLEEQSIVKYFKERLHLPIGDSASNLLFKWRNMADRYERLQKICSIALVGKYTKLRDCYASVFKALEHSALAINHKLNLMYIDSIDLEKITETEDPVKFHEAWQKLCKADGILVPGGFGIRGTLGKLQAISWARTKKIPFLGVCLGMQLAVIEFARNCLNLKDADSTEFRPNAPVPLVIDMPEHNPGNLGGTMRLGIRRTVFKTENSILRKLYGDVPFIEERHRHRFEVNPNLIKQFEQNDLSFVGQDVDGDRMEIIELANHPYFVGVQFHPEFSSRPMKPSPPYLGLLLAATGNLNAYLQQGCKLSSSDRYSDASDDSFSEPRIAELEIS
Sequence of UniProt P61923 (P61923 whole entry, looked up): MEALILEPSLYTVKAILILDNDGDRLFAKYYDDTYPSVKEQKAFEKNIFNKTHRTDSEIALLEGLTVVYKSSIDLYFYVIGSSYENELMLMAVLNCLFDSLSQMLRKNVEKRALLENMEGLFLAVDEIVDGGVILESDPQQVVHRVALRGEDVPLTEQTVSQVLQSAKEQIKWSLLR

Target | log2 fold change [1] | log2 fold change (vorinostat) | log2 fold change (silmitasertib) | log2 fold change [2] | log2 fold change (entospletinib)
CTNND1 isoform 3 (UniProt O60716) | -0.017 | -0.371 (active) | 0.034 | -0.014 | -0.005
DDX54 isoform 2 (UniProt Q8TDD1) | 0.131 | 0.066 | -0.006 | -0.008 | -0.009
CLCN3 (UniProt P51790) | -0.165 | -0.171 | 0.118 | -0.245 | 0.025
CHML (UniProt P26374) | 0.029 | -0.286 (active) | 0.003 | -0.022 | 0.006
CTNNBL1 (UniProt Q8WYA6) | -0.026 | -0.046 | -0.044 | -0.025 | -0.011
DENND1B (UniProt Q6P3S1) | -0.063 | -1.3 (active) | 0.28 | -0.076 | –
DAPK1 isoform 3 (UniProt P53355) | 0.09 | -0.477 | 0.833 (active) | 0.004 | –
COX20 isoform 2 (UniProt Q5RI15) | -0.016 | -0.079 | 0.011 | -0.037 | 0.026
DARS (UniProt P14868) | 0.003 | -0.327 (active) | 0.056 | 0.019 | 0.035
DOCK10 (UniProt Q96BY6) | 0 | -0.07 | 0.143 | -0.064 | 0.023
CMTM3 (UniProt Q96MX0) | 0.05 | -0.516 (active) | -0.004 | -0.03 | -0.004
CXorf38 (UniProt Q8TB03) | 0.092 | -0.227 (active) | -0.013 | 0.042 | -0.073
CTPS2 (UniProt Q9NRF8) | 0.006 | 0.327 (active) | 0.007 | -0.034 | 0.019
DES (UniProt P17661) | 0.108 | 0.097 | 0.03 | 0.05 | 0.027
DLG3 isoform 2 (UniProt Q92796) | 0.067 | -0.023 | -0.025 | -0.036 | -0.007
COG5 isoform 2 (UniProt Q9UP83) | -0.005 | -0.342 (active) | 0.073 | -0.029 | 0.038
CORO7 isoform 3 (UniProt P57737) | -0.045 | -0.176 | 0.042 | 0.004 | 0.005
CHORDC1 (UniProt Q9UHD1) | 0.001 | -0.014 | -0.019 | -0.009 | 0
CUL1 (UniProt Q13616) | 0.001 | 0.072 | 0.006 | -0.007 | 0.009
COG4 (UniProt Q9H9E3) | 0.101 | -0.333 (active) | 0.022 | -0.022 | -0.023
CPT1A (UniProt P50416) | -0.033 | 0.406 (active) | -0.001 | -0.002 | -0.06
CLUH, A0A494C0R8 | -0.115 | 0.028 | 0.069 | 0.033 | 0.033
DHFR (UniProt P00374) | -0.045 | -0.214 | 0.133 | 0 | 0.002
CIAO2A (UniProt Q9H5X1) | 0.021 | 0.368 (active) | -0.016 | -0.037 | 0.009
DNAJC5 (UniProt Q9H3Z4) | 0.02 | 0.101 | -0.071 | -0.03 | 0.019
CKS1B (UniProt P61024) | -0.059 | 0.115 | -0.004 | -0.076 | -0.021
COG7 (UniProt P83436) | -0.013 | -0.287 (active) | 0.06 | 0.034 | 0.033

Target | log2 fold change [1] | log2 fold change (vorinostat) | log2 fold change (silmitasertib) | log2 fold change [2] | log2 fold change (entospletinib)
DDA1 (UniProt Q9BW61) | -0.024 | -0.289 (active) | -0.006 | 0.05 | 0.054
COL12A1 (UniProt Q99715) | 0.29 | 0.037 | -0.079 | 0.908 | -0.036
CRABP2 (UniProt P29373) | 0.169 | 0.18 | -0.05 | 0.007 | -0.209
CLP1 (UniProt Q92989) | 0.011 | -0.307 (active) | 0.029 | -0.027 | 0.008
CNOT2 (UniProt Q9NZN8) | 0.044 | -0.207 (active) | 0.015 | -0.009 | -0.015
CNTN4 (UniProt Q8IWV2) | 0.173 | -0.026 | -0.09 | 0.274 | 0.06
DCTN1 (UniProt Q14203) | 0.011 | -0.261 (active) | -0.003 | 0.012 | 0.001
CHURC1 isoform 2 (UniProt Q8WUH1) | -0.048 | 0.285 (active) | -0.039 | -0.043 | -0.128
DNAJC24 (UniProt Q6P3W2) | -0.159 | 0.053 | -0.017 | -0.014 | -0.046
DHX32 (UniProt Q7L7V1) | -0.044 | -0.351 | 0.028 | 0.097 | -0.002
COPZ1 isoform 4 (UniProt P61923) | -0.068 | 0.188 | -0.032 | 0.163 | -0.025
CLASP2 isoform 3 (UniProt O75122) | 0.035 | -0.329 (active) | -0.033 | -0.02 | 0.005
CTPS1 (UniProt P17812) | -0.007 | 0.565 (active) | 0.028 | -0.008 | -0.005
CHFR (UniProt Q96EP1) | -0.219 | -0.143 | 0.057 | 0.004 | -0.083
CLASP1 (UniProt Q7Z460) | 0.018 | -0.317 (active) | -0.015 | -0.022 | 0.029
COG6 (UniProt Q9Y2V7) | 0.021 | -0.254 (active) | 0.072 | 0.09 | 0.026
CLPB isoform 2 (UniProt Q9H078) | 0.075 | -0.446 (active) | 0.062 | -0.028 | 0.016
CMPK2 (UniProt Q5EBM0) | -0.002 | -0.323 (active) | 0.005 | 0.064 | 0
CSTF2 (UniProt P33240) | 0.001 | 0.046 | 0.007 | 0.013 | -0.045
CMIP (UniProt Q8IY22) | -0.101 | -0.541 (active) | 0.018 | 0.021 | -0.052
DHRS11 (UniProt Q6UWP2) | -0.006 | -0.255 (active) | -0.014 | 0.02 | -0.011
CMBL (UniProt Q96DG6) | -0.065 | 0.09 | 0.042 | 0.071 | 0.037
CSNK1A1 (UniProt P48729) | 0.001 | -0.276 (active) | 0.088 | -0.044 | 0.017
DNAH10 (UniProt Q8IVF4) | 0.103 | 0.065 | 0 | 0.069 | 0.065
DCP2 (UniProt Q8IU60) | -0.02 | -0.446 (active) | -0.033 | 0.085 | -0.001
CNST (UniProt Q6PJW8) | 0.051 | 0.056 | -0.028 | -0.067 | -0.024
